Only some compounds are listed: those with a hit (about 3.5% of all), similar ones and a draw of the others.
GPR151 activ: activators of human GPR151, primary screen, cell-based, PathHunter beta-arrestin, luminescence. 650,000 tested, 1% active. activation, % at 11.2 µM. G-protein coupled receptor 151 (Homo sapiens), Q8TDV0. AID 1508602, 2020. PathHunter beta-arrestin GPR151 cells; in the data active means activation above about 4.9%
FBW7 act: FBW7 E3 ligase activators, primary screen, biochemical, AlphaScreen, human; F-box/WD repeat-containing protein 7 (Homo sapiens), Q969H0; AlphaScreen FBW7–phospho-cyclin E peptide binding, activator screen; normalized activity (activation), % at 26.1 µM; 650,000 tested, 0.13% active; AID 1259310, 2017; in the data active means normalized activity above about 1.9%;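 further: purified mutant Fbw7 with reduced substrate affinity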
TEAD-YAP inh: TEAD-YAP interaction inhibition, primary screen, TEAD-YAP interaction inhibitor project, luminescence, HEK-TIYL cells. 640,000 tested, 1.4% active. inhibition, % at 9.12 µM. TEAD-Gal4/YAP UAS-luciferase luminescence; in the data active means inhibition above about 32%
MITF primary: MITF inhibitors, primary screen, biochemical, AlphaScreen, human; AlphaScreen MITF homodimerization, bead proximity signal; inhibition, % at 2.6 µM; 650,000 tested, 0.91% active; AID 1259374, 2018; in the data active means inhibition above about 50%
Target sequence (O75030 whole entry, looked up): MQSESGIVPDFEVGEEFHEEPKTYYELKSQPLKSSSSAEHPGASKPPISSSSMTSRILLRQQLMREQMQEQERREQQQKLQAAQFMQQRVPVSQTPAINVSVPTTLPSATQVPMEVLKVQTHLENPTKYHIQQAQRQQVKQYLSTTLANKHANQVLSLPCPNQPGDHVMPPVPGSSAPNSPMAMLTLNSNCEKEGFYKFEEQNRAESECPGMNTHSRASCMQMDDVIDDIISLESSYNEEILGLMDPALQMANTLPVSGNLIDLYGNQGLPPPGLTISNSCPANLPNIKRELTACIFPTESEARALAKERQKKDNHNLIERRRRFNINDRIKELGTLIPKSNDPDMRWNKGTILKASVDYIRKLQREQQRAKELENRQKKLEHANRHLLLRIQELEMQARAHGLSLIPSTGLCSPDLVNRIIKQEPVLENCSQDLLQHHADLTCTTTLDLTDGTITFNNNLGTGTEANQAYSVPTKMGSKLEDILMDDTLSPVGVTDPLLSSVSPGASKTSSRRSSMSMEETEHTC
GPR151 confirm: GPR151 activators, triplicate retest, confirmation, cell-based, PathHunter beta-arrestin, luminescence; shares compounds with GPR151 activ; GPR151 PathHunter beta-arrestin cells, 90 min; % of EA-reagent control over plate median; activation, % at 11.2 µM; 6,700 tested, under 10 active; AID 1508609, 2020;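 active means mean percent activation across replicates above the confirmation screen cutoff of 4.91%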
GPR119 ag: GPR119 activators in beta-arrestin cells, counter-screen for GPR151 activator project, cell-based, PathHunter beta-arrestin, luminescence, triplicate; shares compounds with GPR151 activ; 90 min; 0 = compound-well median, 100 = enzyme-acceptor control; activation, % at 11.2 µM; 6,700 tested, 0.3% active;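 active means mean percent activation in the counterscreen above 29.09%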;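 further: counterscreen on off-target GPR119 to flag nonselective hits from the GPR151 activator screen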
A number is an active result; - = inactive; . = no result given.

SMILES	GPR151 activ	FBW7 act	TEAD-YAP inh	MITF primary	GPR151 confirm	GPR119 ag
CNC(=S)N1CCC(C(=O)NC(c2cccc(OC)c2)c2ccccn2)CC1 (configuration not stated)	6.9	-	-	-	-	-
C=CCN=Cc1c(NCC=C)nc2c(C)cccn2c1=O	-	-	-	-	.	.
O=C(Cn1cnc2ccccc2c1=O)NCCC(=O)N1CCOCC1	-	-	-	-	.	.
CN1CCN(CCCN2C(=O)C3C(C(=O)Nc4ccc(Oc5ccccc5)cc4)C4C=CC3(O4)C2C(=O)NC2CCCCC2)CC1 (configuration not stated)	-	-	-	-	.	.
Cc1ccc(NC(=O)NCC2(O)CCCC2)cc1C	7.5	-	-	-	-	-
Cc1cc(-n2c(SCc3ccccc3)nc3ccsc3c2=O)ccc1Cl	5.6	-	-	-	-	-
O=C(Cn1c(=O)n(Cc2ccccc2)c(=O)c2c3c(sc21)CCC3)NCC1CCCO1 (configuration not stated)	-	-	-	-	.	.
COc1ccccc1NC(=O)Nc1cccn(Cc2ccccc2Br)c1=O	-	-	-	-	.	.
COC(=O)C1=C(C(=O)OC)[C@@H]2N(Cc3ccccc3)c3ccccc3[C@@]23C[C@@H](CO)N=C3N1	6.8	-	.	-	-	-
CCN1CCN(c2nc3c(c(=O)n(Cc4ccccc4)c(=O)n3C)n2C)CC1	-	-	-	-	.	.
Cc1cc(C(=O)CSc2nc(N)cc(=O)[nH]2)ccc1F	-	-	-	-	.	.
CC(C)(C)OC(=O)NNC(=O)/C=C/c1cc(Br)ccc1F	5.2	-	-	-	-	-
O=C(Nc1ccnn1C1CCN(Cc2ccccc2OCCO)CC1)c1cccc(F)c1	5.9	-	-	-	-	-
OCCNc1nc(-c2csc3ccccc23)nc2c1ncn2Cc1ccc(C(F)(F)F)cc1	6.1	-	-	-	-	-
CCn1nc(C)c(CN2CCC3(CC2)CC3C(=O)NCc2ccccc2)c1C (configuration not stated)	5.4	-	-	-	-	-
O=C(Nc1nc(-c2ccc(Cl)cc2)cs1)c1ccc([N+](=O)[O-])o1	-	-	-	-	.	.
Cc1cn2c3c(=O)n(C)c(=O)n(C)c3nc2n1CCCN1CCOCC1	-	-	-	-	.	.
CN(C)c1ccc(C2NC(=S)NC3=C2N2CCC3CC2)cc1 (configuration not stated)	-	-	-	-	.	.
CCOc1cc(C)c(C(C)C)cc1S(=O)(=O)NC1CC(C)(C)NC(C)(C)C1	7.9	-	-	-	-	-
Cc1ccc(NC(=O)C2CCCN2Sc2ccccc2[N+](=O)[O-])c(C)c1 (configuration not stated)	6.0	-	-	-	-	-
CC(C)C(=O)Nc1ccc(S(=O)(=O)NCC2(c3ccccc3)CCOCC2)cc1	5.2	-	-	-	-	-
Cc1cccn2c(=O)c3cc(C(=O)NCc4cccnc4)c(=N)n(Cc4ccco4)c3nc12	-	-	-	-	.	.
COCCNC(=O)c1c(N)n(CCc2ccc(OC)c(OC)c2)c2nc3ccccc3nc12	10	-	-	-	-	-
COc1cc(/C=C2\N=C(c3ccccc3F)OC2=O)cc(Br)c1OC(C)=O	-	-	-	-	.	.
COc1ccccc1NC(=O)NCc1nc(N)n(C(=O)Nc2ccccc2OC)n1	5.2	-	-	-	-	-
SMILES	GPR151 activ	FBW7 act	TEAD-YAP inh	MITF primary	GPR151 confirm	GPR119 ag
Cc1cccc2c3c([nH]c12)C1(CCCN(CCC#N)C1)N(C=O)CC3 (configuration not stated)	-	-	-	-	.	.
COc1ccc(C(=O)NCCC(c2ccccc2)c2ccccc2)cc1OC	19.1	-	-	-	-	-
Cc1nn(C)c(C)c1-c1nc2c(NCc3cccnc3)ncnc2n1C(C)C	7.1	-	-	-	-	-
CC(C)C(C)NC(=O)CSc1nnc(COc2ccccc2Cl)o1 (configuration not stated)	7.7	-	-	-	-	-
CCOc1ccc(/C(O)=C2/C(=O)C(=O)N(CCCO)C2c2cccc(Cl)c2)cc1 (configuration not stated)	-	-	-	-	.	.
CCCCNC(=O)c1sc2nc(C)nc(N(C)c3ccc(C(C)C)cc3)c2c1C	-	-	-	-	.	.

Screening results: PubChem, The Scripps Research Institute Molecular Screening Center
